Source: PubChem BioAssay (EPA / NIEHS)
Results filed as inconclusive are left out. Active and inactive are the calls of the source. The calls were made as follows, unless noted: active = hit-call score of the fitted dose curve at least 0.9, where 1 is the maximum; inactive = score below 0.9.

Columns and labels:
[1] = read-out: Tumor necrosis factor (Homo sapiens) (UniProt P01375); assay: BSK_LPS_TNFa: BioMAP Diversity Plus: LPS Assay for Tumour Necrosis Factor alpha (TNFa) Biomarker Activity (AID 2283085); conditions: primary human HUVEC with PBMC; actives raise or lower the signal
Method in brief: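 Human umbilical vein endothelial cells co-cultured with PBMC and stimulated with LPS. TNFa was measured by ELISA 24 h after chemical dosing, fitted bidirectionally relative to DMSO.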

[2] = read-out: Vascular cell adhesion molecule 1 (VCAM1), VCAM1 (gene 7412); assay: BSK_LPS_VCAM1: BioMAP Diversity Plus: LPS Assay for Vascular cell adhesion molecule 1 (VCAM1) Biomarker Activity (AID 2283086); conditions: primary human HUVEC with PBMC; actives raise or lower the signal
Method in brief: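 Human umbilical vein endothelial cells co-cultured with PBMC and stimulated with LPS; VCAM-1 measured by ELISA 24 h after dosing. Bidirectional curve fitting against DMSO baseline; cytotoxicity tracked in parallel by SRB total-protein staining.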

[3] = read-out: CD38, CD38 (gene 952); assay: BSK_SAg_CD38: BioMAP Diversity Plus: SAg Assay for CD38 Biomarker Activity (AID 2283087); conditions: primary human HUVEC with PBMC; actives raise or lower the signal
Method in brief: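 Human HUVEC plus PBMC co-culture stimulated with superantigen; CD38 measured by ELISA 24 h after chemical dosing. Fluorescence read-out, bidirectional fit against DMSO; cytotoxicity tracked in parallel by SRB and Alamar Blue.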

[4] = read-out: Monocyte Chemoattractant Protein-1 (MCP1), CCL2 (gene 6347); assay: BSK_SAg_MCP1: BioMAP Diversity Plus: SAg Assay for Monocyte Chemoattractant Protein-1 (MCP1) Biomarker Activity (AID 2283090); conditions: primary human HUVEC with PBMC; actives raise or lower the signal
Method in brief: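 MCP-1 levels in the endothelial–PBMC SAg co-culture were quantified by ELISA at 24 h post-dosing; both increases and decreases versus DMSO scored. Cytotoxicity monitored by SRB total protein in parallel cultures.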

[5] = read-out: E-selectin (Homo sapiens) (UniProt P16581); assay: BSK_SAg_Eselectin: BioMAP Diversity Plus: SAg Assay for Eselectin Biomarker Activity (AID 2283091); conditions: primary human HUVEC with PBMC; actives raise or lower the signal
Method in brief: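 Cell-surface E-selectin is read by ELISA at 24 h in the SAg co-culture of HUVEC and PBMC. Curves are fitted in both directions relative to DMSO. Parallel SRB total-protein staining tracks overt toxicity.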

[6] = read-out: Monokine induced gamma interferon (MIG), CXCL9 (gene 4283); assay: BSK_SAg_MIG: BioMAP Diversity Plus: SAg Assay for Monokine induced gamma interferon (MIG) Biomarker Activity (AID 2283092); conditions: primary human HUVEC with PBMC; actives raise or lower the signal
Method in brief: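 Endothelial cells and PBMC were co-cultured, exposed to test chemicals, and sampled 24 h later. MIG was measured by ELISA, and responses were fitted in both directions relative to DMSO.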

[7] = BSK_SAg_PBMCCytotoxicity: PBMC Cytotoxicity Assessment in the BioMAP Diversity Plus: SAg Assay (AID 2283093); conditions: primary human HUVEC with PBMC;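 also: PBMC viability measured as Alamar Blue reduction fluorescence at 546/580 nm; fitted both ways against DMSO so a hit may be loss or gain of signal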;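 as to AC50: PBMC superantigen activated with SEB plus TSST-1 one hour after compound addition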
Method in brief: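 Compound added to 75,000 PBMC/well for 1 h; SEB and TSST-1 then added at 20 ng/mL final each; 90 h incubation; Alamar Blue 6 h; read 546/580 nm ex/em. Activity fitted bidirectionally relative to DMSO baseline.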

[8] = read-out: Interleukin-8 (IL8), CXCL8 (gene 3576); assay: BSK_SAg_IL8: BioMAP Diversity Plus: SAg Assay for Interleukin-8 (IL8) Biomarker Activity (AID 2283094); conditions: primary human HUVEC with PBMC; actives raise or lower the signal
Method in brief: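 Human umbilical vein endothelial cells co-cultured with PBMC, stimulated with superantigen; IL-8 measured by ELISA 24 h after chemical dosing. Bidirectional fitting versus DMSO; SRB staining in parallel cultures tracks cytotoxicity.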

[9] = BSK_SAg_Proliferation: Cell Proliferation Assessment in the BioMAP Diversity Plus: SAg Assay (AID 2283095); conditions: primary human HUVEC with PBMC
Method in brief: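 Human umbilical vein endothelial cells co-cultured with PBMC; sulforhodamine B total-protein staining (0.1% SRB after 10% TCA fixation, absorbance 560 nm) at 96 h in sub-confluent culture. Fitted bidirectionally against DMSO.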

[10] = target: human CYP19A1, CYP19A1 (gene 1588) (UniProt P11511); assay: NVS_ADME_hCYP19A1: NovaScreen (NVS) CYP450-related Enzyme Activity (ADME) Assay for human CYP19A1 (AID 2283098; active = hit-call score of the fitted dose curve at least 0.9, where 1 is the maximum;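 also: potency for inhibitors seen as loss of fluorescent enzyme signal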)
Method in brief: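 Biochem, cell-free; recombinant enzyme + specific substrate; fluorescence intensity at 0.5 h post-dose; 10 uM duplicate primary, conc. series for actives; acetonitrile = negative control/baseline; positive and negative controls on every plate.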

[11] = target: human CYP2B6, CYP2B6 (gene 1555) (UniProt P20813); assay: NVS_ADME_hCYP2B6: NovaScreen (NVS) CYP450-related Enzyme Activity (ADME) Assay for human CYP2B6 (AID 2283101; active = hit-call score of the fitted dose curve at least 0.9, where 1 is the maximum)
Method in brief: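 Cell-free recombinant enzyme assay with a fluorogenic substrate; fluorescence intensity read 1 hour after dosing. Loss of signal relative to acetonitrile negative control indicates inhibition. Primary screen run in duplicate at 10 uM, actives then tested in concentration series.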

[12] = target: human CYP1A2, CYP1A2 (gene 1544) (UniProt P05177); assay: NVS_ADME_hCYP1A2: NovaScreen (NVS) CYP450-related Enzyme Activity (ADME) Assay for human CYP1A2 (AID 2283102; active = hit-call score of the fitted dose curve at least 0.9, where 1 is the maximum;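 as to AC50: potency for inhibition since loss of fluorescence marks reduced CYP1A2 activity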)
Method in brief: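 Enzyme activity of insect-cell-expressed human CYP1A2 measured by fluorescence 0.5 h after compound addition, relative to acetonitrile. Compounds first tested in duplicate at 10 uM, actives followed up in concentration series.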

[13] = target: human CYP2D6, CYP2D6 (gene 1565) (UniProt P10635); assay: NVS_ADME_hCYP2D6: NovaScreen (NVS) CYP450-related Enzyme Activity (ADME) Assay for human CYP2D6 (AID 2283107; active = hit-call score of the fitted dose curve at least 0.9, where 1 is the maximum)
Method in brief: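 Fluorescence readout of recombinant CYP2D6 (insect-cell derived) activity after 1 h incubation with test chemical. Acetonitrile served as baseline, loss-of-signal direction. Single-concentration duplicate screening at 10 uM preceded concentration-response retesting.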

[14] = target: human CYP2C9, CYP2C9 (gene 1559) (UniProt P11712); assay: NVS_ADME_hCYP2C9: NovaScreen (NVS) CYP450-related Enzyme Activity (ADME) Assay for human CYP2C9 (AID 2283108; active = hit-call score of the fitted dose curve at least 0.9, where 1 is the maximum)
Method in brief: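 Fluorescence readout of CYP2C9 activity (SF9-expressed human enzyme) at 0.75 h. The primary screen used 10 uM in duplicate, with concentration-response follow-up for actives; acetonitrile was the negative control.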

[15] = target: Cytochrome P450 2C19 (Homo sapiens) (UniProt P33261); assay: NVS_ADME_hCYP2C19: NovaScreen (NVS) CYP450-related Enzyme Activity (ADME) Assay for human CYP2C19 (AID 2283113; active = hit-call score of the fitted dose curve at least 0.9, where 1 is the maximum;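 as to AC50: potency for inhibition seen as loss of fluorescent signal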)
Method in brief: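 Compounds first screened in duplicate at 10 uM, then confirmed in concentration series. Insect-cell-expressed human CYP2C19 turned over a fluorogenic substrate, and fluorescence was read after 1 h. Inhibition taken as signal loss relative to acetonitrile.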

[16] = read-out: CD40, CD40 (gene 958); assay: BSK_SAg_CD40: BioMAP Diversity Plus: SAg Assay for CD40 Biomarker Activity (AID 2283088); conditions: primary human HUVEC with PBMC; actives raise or lower the signal
Method in brief: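 CD40 is measured by fluorescence ELISA in an endothelial/PBMC primary human co-culture at 24 h post-dose. Fitting is bidirectional, DMSO baseline. Parallel SRB staining (560 nm) flags cytotoxicity.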

[17] = read-out: CD69, CD69 (gene 969); assay: BSK_SAg_CD69: BioMAP Diversity Plus: SAg Assay for CD69 Biomarker Activity (AID 2283089); conditions: primary human HUVEC with PBMC; actives raise or lower the signal;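 as to AC50: cell surface CD69 protein quantified by ELISA with fluorescence detection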
Method in brief: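 Primary human vascular co-culture (umbilical vein endothelium with peripheral blood mononuclear cells) exposed to test chemical for 24 h. CD69 levels quantified by fluorescence ELISA; DMSO served as negative control for bidirectional fitting.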

[18] = BSK_SAg_SRB: Viability Assessment in the BioMAP Diversity Plus: SAg Assay (AID 2283096); conditions: primary human HUVEC with PBMC;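 also: cells read one day after compound addition; hits may be either gain or loss of signal compared with DMSO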
Method in brief: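 Total protein by sulforhodamine B staining, 24 h after dosing, in HUVEC–PBMC co-culture; DMSO-referenced bidirectional fitting.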

[19] = target: Cytochrome P450 3A4 (Homo sapiens) (UniProt P08684); assay: NVS_ADME_hCYP3A4: NovaScreen (NVS) CYP450-related Enzyme Activity (ADME) Assay for human CYP3A4 (AID 2283110; active = hit-call score of the fitted dose curve at least 0.9, where 1 is the maximum)
Method in brief: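 Compounds were first screened in duplicate at 10 uM against recombinant CYP3A4 produced in insect cells, then actives were run in concentration series. Enzyme activity was measured by fluorescence after 0.33 hour, with acetonitrile as baseline.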

[20] = target: human CYP2A6, CYP2A6 (gene 1548) (UniProt P11509); assay: NVS_ADME_hCYP2A6: NovaScreen (NVS) CYP450-related Enzyme Activity (ADME) Assay for human CYP2A6 (AID 2283099; active = hit-call score of the fitted dose curve at least 0.9, where 1 is the maximum)
Method in brief: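 Compounds screened at 10 uM (duplicate) and, if active, titrated to a 20 uM top concentration against insect-cell-expressed CYP2A6. Loss of fluorescent product signal after 0.5 h, relative to acetonitrile baseline, indicates inhibition.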

Chain of Tumor necrosis factor (Homo sapiens) (P01375 whole entry, looked up): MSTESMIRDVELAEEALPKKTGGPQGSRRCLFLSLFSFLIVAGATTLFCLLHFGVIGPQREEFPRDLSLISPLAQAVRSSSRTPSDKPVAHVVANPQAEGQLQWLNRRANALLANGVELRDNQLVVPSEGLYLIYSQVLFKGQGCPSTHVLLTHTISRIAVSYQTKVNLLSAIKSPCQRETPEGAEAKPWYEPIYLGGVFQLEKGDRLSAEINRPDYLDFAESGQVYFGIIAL
Chain of E-selectin (Homo sapiens) (P16581 whole entry, looked up): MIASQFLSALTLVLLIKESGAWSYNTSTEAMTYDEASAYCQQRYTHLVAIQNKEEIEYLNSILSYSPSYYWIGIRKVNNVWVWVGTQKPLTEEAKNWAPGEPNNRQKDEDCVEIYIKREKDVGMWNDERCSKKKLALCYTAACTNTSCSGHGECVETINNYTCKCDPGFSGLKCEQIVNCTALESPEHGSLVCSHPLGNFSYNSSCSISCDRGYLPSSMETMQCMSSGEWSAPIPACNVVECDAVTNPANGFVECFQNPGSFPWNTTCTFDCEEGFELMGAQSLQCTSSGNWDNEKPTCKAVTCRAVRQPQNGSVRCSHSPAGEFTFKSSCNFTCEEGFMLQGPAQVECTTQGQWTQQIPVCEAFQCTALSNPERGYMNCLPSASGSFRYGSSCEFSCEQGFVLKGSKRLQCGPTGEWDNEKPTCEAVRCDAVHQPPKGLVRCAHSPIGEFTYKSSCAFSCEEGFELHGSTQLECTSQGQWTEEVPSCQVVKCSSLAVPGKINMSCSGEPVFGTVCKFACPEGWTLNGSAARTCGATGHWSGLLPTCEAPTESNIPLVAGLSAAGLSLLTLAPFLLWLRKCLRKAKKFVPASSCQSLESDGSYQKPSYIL
Chain of human CYP2C9, CYP2C9 (gene 1559) (P11712 whole entry, looked up): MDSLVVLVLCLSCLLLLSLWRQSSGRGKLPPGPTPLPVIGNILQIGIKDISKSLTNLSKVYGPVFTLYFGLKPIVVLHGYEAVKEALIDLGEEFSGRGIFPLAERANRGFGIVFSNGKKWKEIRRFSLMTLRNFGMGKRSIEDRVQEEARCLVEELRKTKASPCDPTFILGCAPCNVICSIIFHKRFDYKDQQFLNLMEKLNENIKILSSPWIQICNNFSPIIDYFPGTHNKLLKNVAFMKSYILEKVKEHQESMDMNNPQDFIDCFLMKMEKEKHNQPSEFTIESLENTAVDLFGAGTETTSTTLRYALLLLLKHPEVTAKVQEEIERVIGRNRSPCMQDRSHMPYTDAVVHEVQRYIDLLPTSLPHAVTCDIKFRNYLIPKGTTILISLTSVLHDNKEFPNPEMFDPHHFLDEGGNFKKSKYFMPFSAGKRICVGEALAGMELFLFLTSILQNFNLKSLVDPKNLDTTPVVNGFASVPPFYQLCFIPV
Chain of human CYP1A2, CYP1A2 (gene 1544) (P05177 whole entry, looked up): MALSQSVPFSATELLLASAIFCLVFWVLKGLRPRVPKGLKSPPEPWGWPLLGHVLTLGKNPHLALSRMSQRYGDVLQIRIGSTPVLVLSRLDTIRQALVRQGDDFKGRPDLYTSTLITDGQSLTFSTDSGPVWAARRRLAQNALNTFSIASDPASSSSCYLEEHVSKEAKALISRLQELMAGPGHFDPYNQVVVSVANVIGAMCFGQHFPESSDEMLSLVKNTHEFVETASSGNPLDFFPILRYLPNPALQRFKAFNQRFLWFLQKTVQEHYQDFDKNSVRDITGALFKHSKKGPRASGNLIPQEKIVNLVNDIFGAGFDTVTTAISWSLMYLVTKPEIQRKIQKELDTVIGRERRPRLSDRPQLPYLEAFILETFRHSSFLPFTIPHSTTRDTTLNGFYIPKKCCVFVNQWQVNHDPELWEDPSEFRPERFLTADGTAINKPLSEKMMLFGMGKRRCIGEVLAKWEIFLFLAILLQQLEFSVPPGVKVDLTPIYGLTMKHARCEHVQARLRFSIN
Chain of human CYP2B6, CYP2B6 (gene 1555) (P20813 whole entry, looked up): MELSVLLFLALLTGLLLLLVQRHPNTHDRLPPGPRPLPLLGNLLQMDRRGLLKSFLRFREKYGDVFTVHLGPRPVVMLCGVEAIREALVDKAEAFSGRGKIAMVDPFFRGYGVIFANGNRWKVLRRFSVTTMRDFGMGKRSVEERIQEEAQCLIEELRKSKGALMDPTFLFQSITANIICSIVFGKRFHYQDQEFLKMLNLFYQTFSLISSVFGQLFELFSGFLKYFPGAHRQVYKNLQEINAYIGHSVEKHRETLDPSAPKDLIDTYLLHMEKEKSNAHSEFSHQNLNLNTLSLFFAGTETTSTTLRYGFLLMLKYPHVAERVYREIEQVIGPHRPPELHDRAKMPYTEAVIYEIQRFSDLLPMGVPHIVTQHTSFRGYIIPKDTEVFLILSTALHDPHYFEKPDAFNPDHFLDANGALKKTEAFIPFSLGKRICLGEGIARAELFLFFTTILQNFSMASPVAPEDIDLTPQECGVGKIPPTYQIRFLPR
Chain of Cytochrome P450 3A4 (Homo sapiens) (P08684 whole entry, looked up): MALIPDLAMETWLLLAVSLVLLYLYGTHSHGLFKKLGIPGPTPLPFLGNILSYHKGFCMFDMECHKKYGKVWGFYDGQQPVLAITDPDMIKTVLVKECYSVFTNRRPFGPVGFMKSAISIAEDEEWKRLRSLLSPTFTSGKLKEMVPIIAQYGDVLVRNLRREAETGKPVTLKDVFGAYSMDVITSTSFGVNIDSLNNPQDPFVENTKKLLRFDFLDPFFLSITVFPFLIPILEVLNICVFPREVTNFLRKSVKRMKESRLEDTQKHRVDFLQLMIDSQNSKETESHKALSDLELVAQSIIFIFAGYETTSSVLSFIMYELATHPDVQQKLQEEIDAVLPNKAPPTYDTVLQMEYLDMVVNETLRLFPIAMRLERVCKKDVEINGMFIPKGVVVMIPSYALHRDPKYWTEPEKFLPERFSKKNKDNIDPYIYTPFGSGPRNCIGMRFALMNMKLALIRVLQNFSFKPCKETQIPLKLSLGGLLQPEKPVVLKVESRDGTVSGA
Chain of human CYP2D6, CYP2D6 (gene 1565) (P10635 whole entry, looked up): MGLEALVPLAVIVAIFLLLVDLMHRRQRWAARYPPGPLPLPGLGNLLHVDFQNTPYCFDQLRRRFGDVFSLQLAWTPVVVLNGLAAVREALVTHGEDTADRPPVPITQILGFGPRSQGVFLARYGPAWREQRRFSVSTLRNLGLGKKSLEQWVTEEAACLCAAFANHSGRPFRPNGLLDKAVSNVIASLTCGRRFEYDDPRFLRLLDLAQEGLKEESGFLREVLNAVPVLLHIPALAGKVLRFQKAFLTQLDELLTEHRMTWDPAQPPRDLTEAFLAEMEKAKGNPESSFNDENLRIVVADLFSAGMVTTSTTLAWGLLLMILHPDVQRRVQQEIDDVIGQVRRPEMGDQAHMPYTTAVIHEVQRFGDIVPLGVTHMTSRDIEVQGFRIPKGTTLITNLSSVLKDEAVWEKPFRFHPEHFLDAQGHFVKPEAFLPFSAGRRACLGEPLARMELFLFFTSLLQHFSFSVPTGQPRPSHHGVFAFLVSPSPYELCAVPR
Chain of human CYP2A6, CYP2A6 (gene 1548) (P11509 whole entry, looked up): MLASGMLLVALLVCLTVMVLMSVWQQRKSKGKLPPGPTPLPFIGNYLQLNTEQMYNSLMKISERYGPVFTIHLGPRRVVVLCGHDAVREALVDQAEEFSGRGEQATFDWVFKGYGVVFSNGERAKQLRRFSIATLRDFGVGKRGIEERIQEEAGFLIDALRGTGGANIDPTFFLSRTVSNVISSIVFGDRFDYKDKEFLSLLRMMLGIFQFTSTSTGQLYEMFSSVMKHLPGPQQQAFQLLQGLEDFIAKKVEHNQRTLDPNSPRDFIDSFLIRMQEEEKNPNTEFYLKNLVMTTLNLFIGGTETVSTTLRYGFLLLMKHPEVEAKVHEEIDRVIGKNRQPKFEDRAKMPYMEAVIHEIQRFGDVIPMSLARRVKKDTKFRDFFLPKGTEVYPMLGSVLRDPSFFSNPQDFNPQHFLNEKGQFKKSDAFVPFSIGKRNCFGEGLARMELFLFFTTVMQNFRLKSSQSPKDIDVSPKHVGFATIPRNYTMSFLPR
Chain of human CYP19A1, CYP19A1 (gene 1588) (P11511 whole entry, looked up): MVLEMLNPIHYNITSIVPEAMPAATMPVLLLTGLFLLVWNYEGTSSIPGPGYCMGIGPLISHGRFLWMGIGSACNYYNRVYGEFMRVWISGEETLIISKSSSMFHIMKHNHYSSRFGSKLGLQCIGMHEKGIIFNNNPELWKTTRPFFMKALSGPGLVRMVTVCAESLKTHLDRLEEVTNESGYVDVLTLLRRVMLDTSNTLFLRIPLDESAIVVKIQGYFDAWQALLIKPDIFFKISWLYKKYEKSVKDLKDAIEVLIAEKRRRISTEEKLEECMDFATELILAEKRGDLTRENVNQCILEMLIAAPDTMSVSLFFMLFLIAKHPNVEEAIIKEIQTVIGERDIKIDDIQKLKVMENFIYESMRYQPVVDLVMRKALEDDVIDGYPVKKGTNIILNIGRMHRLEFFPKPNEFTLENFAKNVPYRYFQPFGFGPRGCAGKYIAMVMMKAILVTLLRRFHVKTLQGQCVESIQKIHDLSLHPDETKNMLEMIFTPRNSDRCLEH

## CCCCCCc1ccc(O)cc1O
[1]
  AC50: 32.6 µM (active)
[2]
  AC50: 32 µM (active)
[3]
  AC50: 33 µM (active)
[4]
  AC50: 27.6 µM (active)
[5]
  AC50: 33.6 µM (active)
[6]
  AC50: 36.8 µM (active)
[7]
  AC50: 33.1 µM (active)
[8]
  AC50: 24.4 µM (active)
[9]
  AC50: 31 µM (active)
[10]
  AC50: 4.09 µM (active)
[11]
  AC50: 4.64 µM (active)
[12]
  outcome: inactive
[13]
  AC50: 8.17 µM (active)
[14]
  AC50: 10 µM (active)
[15]
  AC50: 4.91 µM (active)

## CC(C)=CCC/C(C)=C\CO
[1]
  outcome: inactive
[3]
  outcome: inactive
[16]
  outcome: inactive
[17]
  outcome: inactive
[4]
  outcome: inactive
[5]
  outcome: inactive
[6]
  outcome: inactive
[7]
  outcome: inactive
[8]
  outcome: inactive
[9]
  outcome: inactive
[18]
  outcome: inactive

## CNS(=O)(=O)c1cc(C(=O)N2CCC(CCN3C4CCC3CC(n3c(C)nc5ccccc53)C4)(c3cccc(F)c3)CC2)c(Cl)cc1F (centres undefined)
[2]
  AC50: 5.99 µM (active)
[3]
  AC50: 28.9 µM (active)
[16]
  AC50: 23.2 µM (active)
[17]
  AC50: 20 µM (active)
[4]
  AC50: 27.5 µM (active)
[5]
  outcome: inactive
[6]
  outcome: inactive
[7]
  AC50: 12.6 µM (active)
[8]
  AC50: 20 µM (active)
[9]
  AC50: 10.4 µM (active)
[18]
  AC50: 16.7 µM (active)
[14]
  AC50: 6.52 µM (active)
[19]
  AC50: 4.08 µM (active)
[15]
  AC50: 6.01 µM (active)

## CC(C)=CCCC(C)=CC=O
[1]
  outcome: inactive
[2]
  AC50: 33.7 µM (active)
[3]
  outcome: inactive
[4]
  outcome: inactive
[5]
  outcome: inactive
[6]
  outcome: inactive
[7]
  outcome: inactive
[8]
  outcome: inactive
[9]
  outcome: inactive
[18]
  outcome: inactive
[20]
  outcome: inactive
[15]
  outcome: inactive

## COC(=O)c1c(Cl)c(Cl)c(C(=O)OC)c(Cl)c1Cl
[1]
  outcome: inactive
[2]
  outcome: inactive
[3]
  outcome: inactive
[4]
  outcome: inactive
[5]
  outcome: inactive
[6]
  outcome: inactive
[7]
  outcome: inactive
[8]
  outcome: inactive
[9]
  outcome: inactive
[18]
  outcome: inactive
[12]
  AC50: 8.47 µM (active)

## CC(C)CCO
[1]
  outcome: inactive
[2]
  outcome: inactive
[3]
  outcome: inactive
[4]
  outcome: inactive
[5]
  outcome: inactive
[6]
  outcome: inactive
[7]
  outcome: inactive
[8]
  outcome: inactive
[9]
  outcome: inactive
[18]
  outcome: inactive

## CC[C@H]1CC[C@H](NCc2cc3c(cc2OC)[C@H]2C[C@H]2C(=O)N3C)[C@H](c2ccccc2)N1
[2]
  outcome: inactive
[3]
  outcome: inactive
[16]
  outcome: inactive
[17]
  outcome: inactive
[4]
  outcome: inactive
[5]
  outcome: inactive
[6]
  outcome: inactive
[7]
  outcome: inactive
[8]
  outcome: inactive
[9]
  outcome: inactive
[18]
  outcome: inactive
